In all, about 310,000 compounds went through this assay and about 14,000 (4.5%) showed an effect of 50% or more. Effects have a minus sign here. The entries come from a sample that favours strong results as a whole.
What follows are molecules tested against human ether-à-go-go-related gene (hERG) potassium channel (human, UniProt Q12809) (assay: primary screen, population patch clamp on CHO cells stably expressing hERG; higher = less effect of the substance).
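Note: peak tail current of the secondary pulse compared with the same well before compound.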

human ether-à-go-go-related gene (hERG) potassium channel, sequence (Q12809 whole entry, looked up): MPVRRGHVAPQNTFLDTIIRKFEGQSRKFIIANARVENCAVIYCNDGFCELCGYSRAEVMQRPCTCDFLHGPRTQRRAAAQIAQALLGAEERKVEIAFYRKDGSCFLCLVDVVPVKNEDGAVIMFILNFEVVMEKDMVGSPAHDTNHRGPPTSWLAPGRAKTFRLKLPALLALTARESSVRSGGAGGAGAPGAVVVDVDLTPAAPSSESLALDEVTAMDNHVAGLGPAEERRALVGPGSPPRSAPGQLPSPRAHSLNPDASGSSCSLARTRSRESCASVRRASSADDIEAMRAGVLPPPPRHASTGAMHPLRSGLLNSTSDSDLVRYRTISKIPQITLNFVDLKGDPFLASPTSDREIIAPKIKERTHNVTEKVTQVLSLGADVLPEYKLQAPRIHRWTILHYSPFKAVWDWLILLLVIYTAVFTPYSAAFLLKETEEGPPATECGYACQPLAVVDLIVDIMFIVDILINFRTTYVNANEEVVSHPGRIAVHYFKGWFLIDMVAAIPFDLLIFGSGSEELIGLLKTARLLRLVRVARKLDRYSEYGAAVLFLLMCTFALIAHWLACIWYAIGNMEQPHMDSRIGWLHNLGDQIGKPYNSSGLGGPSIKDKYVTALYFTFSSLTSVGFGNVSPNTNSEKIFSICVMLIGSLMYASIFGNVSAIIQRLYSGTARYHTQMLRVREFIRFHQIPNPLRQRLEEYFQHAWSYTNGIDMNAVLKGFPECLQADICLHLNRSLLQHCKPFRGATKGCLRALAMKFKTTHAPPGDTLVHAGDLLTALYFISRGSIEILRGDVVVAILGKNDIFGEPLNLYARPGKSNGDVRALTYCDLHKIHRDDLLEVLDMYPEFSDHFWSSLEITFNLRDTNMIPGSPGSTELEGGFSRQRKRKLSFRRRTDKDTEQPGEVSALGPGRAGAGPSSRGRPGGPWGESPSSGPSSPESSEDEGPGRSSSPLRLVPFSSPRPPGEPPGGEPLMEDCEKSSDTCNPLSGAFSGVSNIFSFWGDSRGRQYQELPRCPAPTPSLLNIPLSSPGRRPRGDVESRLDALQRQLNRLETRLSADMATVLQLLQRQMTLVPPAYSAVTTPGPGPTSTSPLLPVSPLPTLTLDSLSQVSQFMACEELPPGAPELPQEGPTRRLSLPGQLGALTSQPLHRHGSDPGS

Structure (SMILES)	hERG current change (%, negative = inhibition) at 10uM
O=C(c1cccs1)N1CCCC(N2CCN(c3cccc(C(F)(F)F)c3)CC2)C1 (centres unmarked)	-68.4%
O=S(=O)(c1cccc2nonc12)N1CCN(c2cccc(Cl)c2)CC1	-4%
CC(C(=O)N1CCc2ccccc21)N1CCN(Cc2ccc(Cl)cc2)CC1 (centres unmarked)	-67%
CCN(CC)CCN(C(=O)C1=COCCO1)c1nc2cc(C)cc(C)c2s1.Cl	-69%
COc1ccc(C(=O)Nc2ncc(C)s2)cc1S(=O)(=O)N1CCOCC1	-56.2%
O=[n+]1c2c(n([O-])c3cc(F)c(F)cc31)CCCC2	10.2%
Cc1sc2nc(CSc3ccccc3)nc(NCCN(C)C)c2c1C	-72.2%
CCOc1ccc2c(c1)-c1c(ssc1=S)C(C)(C)N2	4.44%
CC(=O)C(Sc1nn(C)c(=S)s1)C(=O)Nc1ccccc1 (centres unmarked)	3.73%
COc1ccccc1C(=O)Nc1ccnn1C1CCN(C2CCSCC2)CC1	-70.9%
Cn1c(CNC(=O)c2ccccc2)nnc1SCC(=O)N1CCN(c2ccccc2)CC1	1.77%
COC1=C(Nc2ccccc2OC)C(=O)c2ccccc2C1=O	0.0125%
CCN(CCO)Cc1cn[nH]c1-c1ccc(C)c(C)c1	9.28%
COc1cc(/C=C2\SC(=S)N(CCC(=O)Nc3ccc(O)cc3)C2=O)cc(OC)c1OC	11.9%
Nc1c2c(nc3sc4c(c13)CCCC4)CCCCC2	-6.3%
Cc1cc(C)cc(N2CC(C)Cn3c2nc2c3c(=O)[nH]c(=O)n2C)c1 (centres unmarked)	-2.03%
CSc1ccccc1C(=O)N1CCCCC1	-9.98%
CCOC(=O)c1c(NC(=O)Nc2ccc(C)cc2)sc2c1CCN(C)C2	-47.6%
CC(C)C(=O)Nc1cccc(NC(=S)NC(=O)c2ccccc2Cl)c1	-9.02%
CCOC(=O)c1ccc(NC(=S)NC2CCCC2)cc1	-7.86%
Cc1ccc(C)c(-n2cc(CN3CCNC(=O)CC3)c(-c3ccccc3)n2)c1	-43.5%
O=C(CC(SCCO)c1ccc([N+](=O)[O-])cc1)c1ccco1 (centres unmarked)	-35.7%

Structure (SMILES)	hERG current change (%, negative = inhibition) at 10uM
CC(C(=O)NC1C(=O)N2C(C(=O)O)=C(CSc3nnnn3C)CSC12)n1cc(Br)cn1 (centres unmarked)	25.1%
CN(C)C=O.Oc1cccc2c(NC(=S)Nc3ccc(OC(F)F)cc3)cccc12	-49.5%
CC(=O)NC(NC(C)=O)c1cccc(OCc2ccccc2)c1	9.33%
Cc1cc(C)c(NC(=O)CSc2nc3ccccc3c(=O)n2CCCN2CCOCC2)c(C)c1	-47.6%
Nc1nc(Cl)cc(Sc2ccc3ccccc3c2)n1	14.1%
Cc1cc(NC(=O)Nc2cc(F)ccc2F)no1	17.7%
COc1ccc(C(=O)Nc2ccc(NC(=O)c3ccccc3)cc2)cc1S(=O)(=O)N1CCOCC1	16.6%
O=C(Nc1ccc(F)cc1)N(CCCN1CCOCC1)Cc1cc2cc3c(cc2[nH]c1=O)OCO3	-49.3%
CS(=O)(=O)CCC(C(=O)n1nnc2ccccc21)N1C(=O)c2ccccc2C1=O (centres unmarked)	-3.22%
COc1ccc(OC)c(C(C)NC(=S)NC2CCCCC2)c1 (centres unmarked)	-6.58%
Clc1ccc(OCCCNCc2ccccc2)c(Br)c1.O=C(O)C(=O)O	-64.4%
COc1ccc(CN(Cc2cccnc2)C(=S)NCCc2ccccc2)cc1OC.O=C(O)C(=O)O	-50.5%
CCOC(=O)/C=C/c1cnn(-c2ccccc2)c1	3%
Cl.Oc1cccc(Nc2nc(NCC3CCCO3)c3ccccc3n2)c1 (centres unmarked)	-61.4%
COc1ccc(C(=O)N2CCCC2=O)cc1	17%
CCN1CCCC1CNC(=O)CN1C(=O)COc2ccc(C)cc21 (centres unmarked)	-12.4%
CCOc1cc2nc(-c3ccc(OC)c(OC)c3)nc(N3CCOCC3)c2cc1OC	-15.5%
Cc1ccc(C(=O)Nc2ccc(N3CCN(C(=O)c4cccs4)CC3)cc2)c(Cl)c1	-5.13%
CN(C)CCN=Cc1c(O)n(CCC2=CCCCC2)c(=O)[nH]c1=O	-24.2%
O=c1c(-c2ccnn2-c2ccc(F)cc2)cnc2n1CCS2	19.9%
O=S(=O)(c1ccc(Oc2ccc(Cl)cc2)c(S(=O)(=O)N2CCCCC2)c1)N1CCCCC1	-10.1%
CC1=C(C(=O)OCc2ccccc2)C(c2ccsc2)C(C#N)=C(N)O1 (centres unmarked)	-6.93%
